Pf growth 48h = P. falciparum growth inhibition at 48 hours (one generation); P. falciparum luciferase growth in erythrocytes, 48 h; Potency, µM (series often up to 28.7 µM), most hits filed as inhibitors; hit rate 5.9% among 310,000; AID 504832
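Here the parasites carry a stable luciferase gene and grow inside erythrocytes in Albumax-based RPMI medium with compound for one erythrocytic cycle. Activity is scored as loss of luminescent signal.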
Pf growth 96h = inhibits malaria parasite growth, 96 h | P. falciparum luciferase reporter growth, 96 h | Potency, µM (titrated, usually from 28.7 µM), usual class: inhibitors | hit rate 6.9% among 320,000 | AID 504834
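P. falciparum expressing integrated firefly luciferase, in erythrocytes at 2% hematocrit, 0.05% parasitemia, incubated with compounds 96 h at 37 C, 5% CO2. Growth inhibition read as loss of luminescence; two-generation exposure targets delayed-death apicoplast inhibitors.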
CHX counter = affects cycloheximide protein synthesis inhibition readout, counter-screen. cell reporter, cycloheximide protein synthesis inhibition counterscreen. max response, %. hit rate 12% among 300,000. AID 2314; in the data active = max response mostly above about 13%, no sharp cut-off; inactive = mostly below about 14%; note: read at 38.3 µM for the half of the compounds with a filed dose
Shiga inhibitor = Shiga toxin inhibition; inhibition, % at 38.7 µM; Vero cells, Shiga toxin protein synthesis inhibition reporter; hit rate 9.2% among 290,000; AID 2315; in the data active = inhibition mostly above about 28%, no sharp cut-off; inactive = mostly below about 43%
A number is an active result; n = inactive; u = inconclusive; x = not tested or not shown; [ ] = remark or other dose. Shown are actives, neighbours in structure and some others; about 21% of the full set was active somewhere. Unless noted, calls come from the whole dose curve; as a rule, active = well fitted inhibition curve with a large enough effect; inconclusive = small, poorly fitted or top-dose-only effect, or another doubt; inactive = no such curve, though single readings can be large or run the other way.

SMILES	Pf growth 48h	Pf growth 96h	CHX counter	Shiga inhibitor
CCn1c(C)[n+](CCOC(C)=O)c2cc(Cl)c(Cl)cc21	2.3µM	n	n	n
COc1ccc(CCc2nc(-c3ccc(-n4cccc4)cc3)no2)cc1	x	n	n	n
COc1ccc(C(=O)Nc2sc3c(c2C#N)CCN(C(C)=O)C3)cc1	u	n	n	n
Cc1ccc(C(=O)C(C)Oc2cccc(NC(=O)c3ccco3)c2)cc1 (stereo not drawn)	2.9µM	n	n	n
Cc1nn(Cc2cccc(C(=O)Nc3ccn(Cc4c(F)c(F)cc(F)c4F)n3)c2)c(C)c1[N+](=O)[O-]	x	13µM	n	n
CSCCC(NC(=O)OC(C)(C)C)C(=O)Oc1ccc2c(=O)c(-c3ccc4c(c3)OCCO4)coc2c1 (stereo not drawn)	n	u	36.3	83.3
Cc1ccc(C(=O)/C=C/c2ccc3c(c2)OCCO3)c(O)c1	n	n	40	86
Cc1nc2ccccc2c(=O)n1/N=C/c1c(O)ccc2ccccc12	u	u	n	n
O=C(O)CCNc1ccc2c(c1)OCCO2	n	u	42	73
COCCCn1c(-c2ccc(OC)cc2)nc2nc3ccccc3nc21	n	x	n	n
Cc1nc(SCc2ccc(F)cc2)n[nH]1	n	n	n	n
O=C(CSC1CC(=O)N(c2ccc(C(=O)O)cc2)C1=O)Nc1ccc(Cl)cc1 (stereo not drawn)	n	12µM	n	n
Cc1cc(C(=O)N(C)Cc2c(F)cccc2Cl)c2ccccc2n1	n	n	n	n
CN(Cc1cccc(F)c1)C(=O)CSc1nnnn1C1CC1	n	n	x	x
Cc1ccc2[nH]c(=O)c(-c3nc4cc(C)ccn4c3NCc3ccco3)cc2c1	n	n	24	n
Cc1c(CN2CCC(n3nccc3NC(=O)C3CCOC3)CC2)[nH]c2ccccc12 (stereo not drawn)	n	n	n	n
c1ccc(C2=Nc3ccccc3SC2c2nc3ccccc3[nH]2)cc1 (stereo not drawn)	u	u	36	87
C/C(=N\N=C(N)N)c1ccc(C)c(C)c1	9.3µM	12µM	n	n
CCc1noc(C)c1C(=O)N1CCN(c2cccc(C)c2C)CC1	u	n	x	x
CC(C)(C)c1nnc(SCC(=O)Nc2ccc(N3CCCCC3)cc2)n1N	n	n	x	x
Cc1cc2nc(N3CCN(C(=O)c4ccco4)CC3)sc2cc1C	n	n	x	x
CCCN1C(=O)c2ccccc2NC1c1ccc(Cl)c(Cl)c1 (stereo not drawn)	u	9.3µM	n	n
CC(C)(C)NC(=O)C(c1ccc(O)cc1)N(Cc1ccco1)C(=O)Cn1nnc(-c2cccs2)n1 (stereo not drawn)	13µM	n	n	n
Cc1ccnc(Cc2ccccc2)n1	n[0.00184 µM]	n	n	n
Nc1nonc1C(=O)N/N=C/c1ccc(-c2cccc([N+](=O)[O-])c2)o1	x	n	n	n
SMILES	Pf growth 48h	Pf growth 96h	CHX counter	Shiga inhibitor
O=C(NCc1ccco1)C12CN(Cc3ccccc3)CC1C(c1ccc([N+](=O)[O-])cc1)=NO2 (stereo not drawn)	12µM	n	n	n
CC(=O)Nc1ccc(C2C(=O)c3ccccc3C2=O)cc1	n	n	24	68
CC1=CC(C)(C)Nc2ccc(OC(=O)CCN3C(=O)c4ccccc4C3=O)cc21	13µM	n	22	n
COc1ccc(N2CCN(C(=O)[C@H](Cc3c[nH]c4ccccc34)NC(C)=O)CC2)cc1	n	n[5.75 µM]	n	n
CCN(CC(=O)NC(=O)NC1CCCC1)Cc1ccccc1	n	n	x	x
COc1ccccc1C1=NN(C(=S)Nc2ccccc2)C(c2ccco2)C1 (stereo not drawn)	n	n	28.0	51.3
CCN(CC)c1cccc(OC(=O)c2cccnc2Cl)c1	n	n	n	n
NC(=O)c1ccc(NC(=O)CSc2nnc(-c3ccc4c(c3)OCO4)o2)cc1	n	n	x	x
O=C(OCC(=O)c1ccc[nH]1)c1ccccc1	n	n	47	118
CCn1nnnc1SCC(=O)Nc1nnc(C(C)C)s1	n	n	n	n
CCCn1c(=O)[nH]c(=O)c2c(C(F)(F)F)cc(-c3ccc(C)cc3)nc21	n	2.6µM	n	n
CN(CC(=O)Nc1ccc(Cl)cc1)C(=O)Cn1[nH]c(=O)c2ccccc2c1=O	u	n	x	x
CCOC(=O)N1CCN(c2c(NCc3cccs3)c(=O)c2=O)CC1	x	12µM	n	n
COc1ccc(CCN2C(=O)CC(NNC(=O)c3ccccc3Br)C2=O)cc1OC (stereo not drawn)	n	n	n	n
Cc1nn(-c2ccccc2)c(C)c1NC(=O)COC(=O)c1ccc(O)cc1O	n	u	n	n
Cc1ccc2nc(NC(=O)CCn3c(=O)sc4ccccc43)sc2c1	n	n	n	n
CCC1ON(c2ccccc2)C2c3nc4ccccc4n3CC12 (stereo not drawn)	n	n	n	n
COc1ccc(-n2ncc3c(NCc4ccco4)ncnc32)cc1	n	n	39	90
Nc1cccc(-c2nc3ccccc3[nH]2)c1	n	n	22	71
Cc1ccc(NC(=O)CN(C)C(=O)c2cccc(-n3cccc3)c2)cc1	n	n	x	x
CCOc1ccc(NC(=O)CN(C)C(=O)CCNC(=O)c2ccco2)cc1OCC	n	n	x	x
CCS(=O)(=O)N1N=C(c2cccc(NS(C)(=O)=O)c2)CC1c1ccccc1 (stereo not drawn)	n	n	n	n
Oc1ccc(/C=C/c2cnccn2)cc1	n	n	34	94
CCc1ccccc1-n1ncc(C(=O)Nc2ccccc2OC)c1C	12µM	13µM	n	n
Cc1cccc2sc(NNC(=O)c3ccc(S(=O)(=O)N4CCc5ccccc5C4)cc3)nc12	u	5.2µM	n	n
SMILES	Pf growth 48h	Pf growth 96h	CHX counter	Shiga inhibitor
CCCC(C)C(=O)Nc1ncc(S(=O)(=O)c2ccc([N+](=O)[O-])cc2)s1 (stereo not drawn)	1.65µM	u	n	n
Cc1ccc(NC(=O)CNC(=O)Cc2cccc3ccccc23)c(O)c1	n	n	x	x
CC(C)n1cc(/C=N/Nc2ccc(Cl)c(C(=O)O)c2)c2ccccc21	n	n	49	x
O=C(c1ccco1)N1N=C(c2cccs2)CC1c1cc([N+](=O)[O-])ccc1O (stereo not drawn)	n	u	n	n
Cc1cccc2cc(C3CC(c4ccco4)=NN3S(=O)(=O)c3ccccc3)c(Cl)nc12 (stereo not drawn)	u	u	36	86
COc1cc(/C=N/Nc2ccccn2)ccc1OCC(C)C	n	u	34	62
CCCOc1ccc(N2C(=O)CC(SCc3nc4ccccc4[nH]3)C2=O)cc1 (stereo not drawn)	n	n	n	n
O=C(NCc1ccccc1)c1cc2ccccc2o1	n	x	22	n
Cc1ccccc1NS(=O)(=O)c1cc2c3c(c1)CC(=O)N3CCC2	13µM	n	n	n
CC(C)CC(NC(=O)C1CCC(C)CC1)C(=O)Nc1ccccc1F (stereo not drawn)	u	n	n	n
Cc1nn(C)cc1/C=N/NC(=O)C(C)(C)Oc1ccc(Cl)cc1	n	x	n	n
NC(=O)C1(N2CCCCC2)CCN(C(=S)Nc2ccc(S(N)(=O)=O)cc2)CC1	n	n	n	n

Compound activity (PubChem BioAssay)
